Experimental data from PubChem BioAssay (EPA / NIEHS).
Several values for one entry are separate records, joined by “and”; a condition that tells them apart may be missing. Identical values can stand only once. Some structures have more than one record in an assay (separate samples or runs), and their calls can disagree. Activity calls are given as the source filed them. How the source made its calls: active means hit-call score of the fitted dose curve at least 0.9, where 1 is the maximum; inactive means score below 0.9.

What was measured:
[1] = BSK_hDFCGF_SRB: Viability Assessment in the BioMAP Diversity Plus: hDFCGF Assay (AID 2283061); settings: primary human foreskin fibroblasts;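 further: cells exposed to compound for 24 h before the read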
Outline: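 Human foreskin fibroblasts in 96-well plates were treated 24 h. Total protein was measured by 0.1% SRB staining after 10% TCA fixation, read at 560 nm. Data were fitted bidirectionally against DMSO.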

[2] = read-out: TIMP metallopeptidase inhibitor 1 (TIMP1), TIMP1 (gene 7076); assay: BSK_hDFCGF_TIMP1: BioMAP Diversity Plus: hDFCGF Assay for TIMP metallopeptidase inhibitor 1 (TIMP1) Biomarker Activity (AID 2283062); settings: primary human foreskin fibroblasts; actives raise or lower the signal
Outline: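 Human foreskin fibroblast primary cultures dosed for 24 h; secreted/surface TIMP-1 quantified by ELISA. Bidirectional curve fitting against DMSO baseline; cytotoxicity tracked in parallel cultures by SRB total-protein staining.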

[3] = read-out: Monokine induced gamma interferon (MIG), CXCL9 (gene 4283); assay: BSK_hDFCGF_MIG: BioMAP Diversity Plus: hDFCGF Assay for Monokine induced gamma interferon (MIG) Biomarker Activity (AID 2283063); settings: primary human foreskin fibroblasts; actives raise or lower the signal
Outline: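 MIG/CXCL9 measured by ELISA 24 h after dosing primary human skin fibroblasts. Activity fitted in both directions against DMSO controls. Cytotoxicity was checked in parallel cultures by SRB staining read at 560 nm.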

[4] = read-out: Matrix Metallopeptidase 1 (MMP1), MMP1 (gene 4312); assay: BSK_hDFCGF_MMP1: BioMAP Diversity Plus: hDFCGF Assay for Matrix Metallopeptidase 1 (MMP1) Biomarker Activity (AID 2283064); settings: primary human foreskin fibroblasts; actives raise or lower the signal
Outline: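 hDFCGF primary fibroblasts (human foreskin); chemical added; 24 h; MMP1 by ELISA; bidirectional fit vs DMSO.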

[5] = read-out: Vascular cell adhesion molecule 1 (VCAM1), VCAM1 (gene 7412); assay: BSK_hDFCGF_VCAM1: BioMAP Diversity Plus: hDFCGF Assay for Vascular cell adhesion molecule 1 (VCAM1) Biomarker Activity (AID 2283065); settings: primary human foreskin fibroblasts; actives raise or lower the signal;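 on AC50: VCAM-1 protein level quantified by ELISA after 24 h chemical exposure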
Outline: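 Human foreskin fibroblast primary cells dosed with chemical, VCAM-1 measured by ELISA at 24 h. Bidirectional curve fitting relative to DMSO as negative control/baseline.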

[6] = read-out: Plasminogen activator inhibitor-1 (PAI1), SERPINE1 (gene 5054); assay: BSK_hDFCGF_PAI1: BioMAP Diversity Plus: hDFCGF Assay for Plasminogen activator inhibitor-1 (PAI1) Biomarker Activity (AID 2283066); settings: primary human foreskin fibroblasts; actives raise or lower the signal
Outline: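 Human foreskin fibroblast primary cells, 24 h chemical exposure; PAI-1 measured by ELISA. Bidirectional fitting relative to DMSO; parallel cultures stained with SRB for total protein to flag overt cytotoxicity.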

[7] = read-out: Intercellular Adhesion Molecule 1 (ICAM1), ICAM1 (gene 3383); assay: BSK_KF3CT_ICAM1: BioMAP Diversity Plus: KF3CT Assay for Intercellular Adhesion Molecule 1 (ICAM1) Biomarker Activity (AID 2283067); settings: primary human keratinocytes with fibroblasts; actives raise or lower the signal
Outline: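 Human keratinocyte–foreskin fibroblast co-culture was treated for 24 h. Cell-surface ICAM-1 was quantified by ELISA, fitted bidirectionally relative to DMSO. Cytotoxicity was checked in parallel cultures by SRB total-protein staining.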

[8] = read-out: Interferon-gamma inducible Protein 10 (IP10), CXCL10 (gene 3627); assay: BSK_KF3CT_IP10: BioMAP Diversity Plus: KF3CT Assay for Interferon-gamma inducible Protein 10 (IP10) Biomarker Activity (AID 2283068); settings: primary human keratinocytes with fibroblasts; actives raise or lower the signal
Outline: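 KF3CT co-culture (keratinocytes + foreskin fibroblasts), 24 h compound, IP-10 by ELISA; bidirectional fit vs DMSO baseline.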

[9] = BSK_KF3CT_SRB: Viability Assessment in the BioMAP Diversity Plus: KF3CT Assay (AID 2283069); settings: primary human keratinocytes with fibroblasts;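 further: total protein by sulforhodamine B staining as a cytotoxicity measure; read 24 h after compound addition; fitted for both signal gain and loss against DMSO baseline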
Outline: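 Keratinocytes co-cultured with foreskin fibroblasts (human primary); chemical added, 24 h; fix 10% TCA, stain 0.1% SRB, A560. Bidirectional fit vs DMSO.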

[10] = read-out: Interleukin-1 alpha (IL1a), IL1A (gene 3552); assay: BSK_KF3CT_IL1a: BioMAP Diversity Plus: KF3CT Assay for Interleukin-1 alpha (IL1a) Biomarker Activity (AID 2283070); settings: primary human keratinocytes with fibroblasts; actives raise or lower the signal
Outline: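 Chemicals were dosed onto co-cultured human keratinocytes and foreskin fibroblasts, IL-1a was quantified by ELISA at 24 h, and activity was fitted in both directions relative to DMSO controls.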

[11] = read-out: TIMP metallopeptidase inhibitor 2 (TIMP2), TIMP2 (gene 7077); assay: BSK_KF3CT_TIMP2: BioMAP Diversity Plus: KF3CT Assay for TIMP metallopeptidase inhibitor 2 (TIMP2) Biomarker Activity (AID 2283071); settings: primary human keratinocytes with fibroblasts; actives raise or lower the signal
Outline: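 Co-culture of human primary keratinocytes and foreskin fibroblasts, measured 24 h after chemical dosing. TIMP-2 quantified by ELISA and fitted in both directions relative to DMSO. Cytotoxicity checked in parallel cultures by SRB total-protein staining.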

[12] = read-out: Transforming growth factor beta 1 (TGFb1), TGFB1 (gene 7040); assay: BSK_KF3CT_TGFb1: BioMAP Diversity Plus: KF3CT Assay for Transforming growth factor beta 1 (TGFb1) Biomarker Activity (AID 2283072); settings: primary human keratinocytes with fibroblasts; actives raise or lower the signal
Outline: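 Human keratinocyte/foreskin fibroblast co-culture; TGF-b1 measured by ELISA 24 h after dosing, fitted bidirectionally versus DMSO. Cytotoxicity checked in parallel cultures by total protein (SRB staining, 560 nm).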

[13] = read-out: C-C motif chemokine 2 (Homo sapiens) (UniProt P13500); assay: BSK_KF3CT_MCP1: BioMAP Diversity Plus: KF3CT Assay for Monocyte Chemoattractant Protein 1 (MCP1/CCL2) Biomarker Activity (AID 2283073); settings: primary human keratinocytes with fibroblasts; actives raise or lower the signal
Outline: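 Human keratinocyte–foreskin fibroblast co-culture; MCP-1 measured by ELISA 24 h after dosing. Bidirectional fit vs DMSO; cytotoxicity tracked by SRB total protein in parallel cultures.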

[14] = read-out: Matrix Metallopeptidase 9 (MMP9), MMP9 (gene 4318); assay: BSK_KF3CT_MMP9: BioMAP Diversity Plus: KF3CT Assay for Matrix Metallopeptidase 9 (MMP9) Biomarker Activity (AID 2283074); settings: primary human keratinocytes with fibroblasts; actives raise or lower the signal;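 on AC50: MMP9 protein level quantified by ELISA in the co-culture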
Outline: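 Human keratinocyte/foreskin fibroblast co-culture; compound added; 24 h; MMP-9 by ELISA; bidirectional fit vs DMSO baseline.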

[15] = read-out: urokinase plasminogen activator (uPA), PLAU (gene 5328); assay: BSK_KF3CT_uPA: BioMAP Diversity Plus: KF3CT Assay for urokinase plasminogen activator (uPA) Biomarker Activity (AID 2283075); settings: primary human keratinocytes with fibroblasts; actives raise or lower the signal
Outline: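 ELISA readout of uPA, analyzed for signal gain or loss relative to DMSO, from a human primary keratinocyte–foreskin fibroblast co-culture measured 24 h after chemical treatment.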

CD40, CD40 (gene 958) = assay: BSK_LPS_CD40: BioMAP Diversity Plus: LPS Assay for CD40 Biomarker Activity (AID 2283076); settings: primary human HUVEC with PBMC; actives raise or lower the signal
Outline: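 HUVEC plus PBMC co-culture stimulated with LPS; CD40 quantified by ELISA 24 h after compound dosing. Fitting was bidirectional relative to DMSO. SRB staining of parallel cultures flagged overt cytotoxicity.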

[16] = read-out: E-selectin (Homo sapiens) (UniProt P16581); assay: BSK_LPS_Eselectin: BioMAP Diversity Plus: LPS Assay for Eselectin Biomarker Activity (AID 2283077); settings: primary human HUVEC with PBMC; actives raise or lower the signal
Outline: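 Human umbilical vein endothelial cells co-cultured with PBMC under LPS stimulation; cell-surface E-selectin measured by ELISA 24 h after dosing. Change in either direction versus DMSO, with SRB total-protein staining in parallel cultures for cytotoxicity.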

[17] = read-out: Interleukin-8 (IL8), CXCL8 (gene 3576); assay: BSK_LPS_IL8: BioMAP Diversity Plus: LPS Assay for Interleukin-8 (IL8) Biomarker Activity (AID 2283078); settings: primary human HUVEC with PBMC; actives raise or lower the signal
Outline: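 Human umbilical vein endothelial cells co-cultured with PBMC, LPS-stimulated, exposed to compound for 24 h. IL-8 quantified by ELISA; fitted in both directions against DMSO, with SRB total-protein staining of parallel cultures for cytotoxicity.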

[18] = BSK_LPS_SRB: Viability Assessment in the BioMAP Diversity Plus: LPS Assay (AID 2283079); settings: primary human HUVEC with PBMC;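 further: total protein by sulforhodamine B absorbance as a cytotoxicity measure; measured one day after compound addition; fitted in both directions against DMSO so loss or gain of signal counts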
Outline: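 Co-culture of human umbilical vein endothelial cells and PBMC, read 24 h after dosing. Total protein by 0.1% SRB staining after 10% TCA fixation, absorbance at 560 nm; bidirectional fit against DMSO.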

[19] = read-out: Macrophage colony-stimulating factor (MCSF), CSF1 (gene 1435); assay: BSK_hDFCGF_MCSF: BioMAP Diversity Plus: hDFCGF Assay for Macrophage colony-stimulating factor (MCSF) Biomarker Activity (AID 2283060); settings: primary human foreskin fibroblasts; actives raise or lower the signal
Outline: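 Human foreskin fibroblast primary cultures; M-CSF measured by ELISA 24 hours after chemical dosing. Bidirectional fitting relative to DMSO, with overt cytotoxicity tracked by parallel SRB total-protein staining (0.1% SRB, 10% TCA fixation, 560 nm).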

Measured: AC50

Sequence of E-selectin (Homo sapiens) (P16581 whole entry, looked up): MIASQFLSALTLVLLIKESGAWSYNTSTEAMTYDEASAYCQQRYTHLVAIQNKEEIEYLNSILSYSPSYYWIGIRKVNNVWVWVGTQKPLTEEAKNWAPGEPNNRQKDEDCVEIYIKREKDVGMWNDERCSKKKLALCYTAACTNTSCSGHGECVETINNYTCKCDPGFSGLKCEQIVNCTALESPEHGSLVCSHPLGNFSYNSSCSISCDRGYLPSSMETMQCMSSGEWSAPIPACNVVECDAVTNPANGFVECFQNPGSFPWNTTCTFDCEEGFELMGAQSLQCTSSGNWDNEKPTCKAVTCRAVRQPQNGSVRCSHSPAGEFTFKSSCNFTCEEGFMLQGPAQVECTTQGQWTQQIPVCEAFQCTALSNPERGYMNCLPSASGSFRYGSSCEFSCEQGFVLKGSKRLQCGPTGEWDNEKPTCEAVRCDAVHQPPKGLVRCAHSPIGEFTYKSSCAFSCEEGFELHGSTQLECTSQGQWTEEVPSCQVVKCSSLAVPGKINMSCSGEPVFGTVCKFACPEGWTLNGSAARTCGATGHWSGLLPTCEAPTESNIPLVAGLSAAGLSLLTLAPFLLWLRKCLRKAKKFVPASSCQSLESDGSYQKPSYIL

CCN1CN(CC)CN(CC)C1
not listed: [19]
inactive: all other assays above

Clc1cc(Cl)c(Cl)c(Cl)c1Cl
active: [11] 20 µM
not listed: [3]
inactive: all other assays above

Oc1ccccc1Cc1ccccc1O
active: [1] 1.22 µM and 191 nM
not listed: [3] | [12]
inactive: all other assays above

C[N+](C)(C)CCCNS(=O)(=O)C(F)(F)C(F)(F)C(F)(F)C(F)(F)C(F)(F)C(F)(F)C(F)(F)C(F)(F)F
inactive: [2] | [3] | [4] | [7] | [10] | [11] | [13] | [15] | [16]
active: [1] 55.3 µM and 47.5 µM | [5] 38.9 µM and 50.2 µM | [6] 47.8 µM and 53.5 µM | [7] 47.6 µM | [8] 42.7 µM and 46.7 µM | [9] 49.8 µM and 51.4 µM | [14] 30 µM and 44.7 µM | CD40, CD40 (gene 958) 42.8 µM and 25.4 µM | [16] 48.1 µM | [17] 31.3 µM and 39.7 µM | [18] 22.5 µM and 33.8 µM

C=CC(=O)OCCCCCCCC(C)C
active: [19] 20 µM | [1] 25.6 µM | [5] 12.3 µM | [6] 5.93 µM
not listed: [3]
inactive: all other assays above

CCOC(=O)C1=NN(c2ccc(Cl)cc2Cl)C(C)(C(=O)OCC)C1 (centres undefined)
not listed: [3]
inactive: all other assays above

Oc1ccc(/C=C/c2cc(O)cc(O)c2)cc1
active: [6] 0.474 µM | [10] 3.97 µM | [11] 8.83 µM | [13] 20 µM | [14] 16 µM | [18] 20 µM
inactive: all other assays above

Nc1ccc(C(=O)O)cc1
not listed: [3]
inactive: all other assays above

CCCCCCCCC(CO)CCCCCC (centres undefined)
active: [19] 4.32 µM | [1] 2 µM | [6] 3.75 µM
inactive: all other assays above

C=CCCCCCCCCC=O
not listed: [19]
inactive: all other assays above

c1ccc2sc(SSN3CCOCC3)nc2c1
inactive: [3] | [4] | [5] | [11] | [12] | CD40, CD40 (gene 958) | [16] | [17] | [18]
active: [1] 7.52 µM | [2] 10.7 µM | [6] 4.82 µM | [7] 10.7 µM | [8] 23.8 µM | [9] 10.3 µM | [10] 12.2 µM | [13] 12.2 µM | [14] 12.6 µM | [15] 12.9 µM

CCCCC1C(=O)N(c2ccccc2)N(c2ccccc2)C1=O
not listed: [19]
inactive: all other assays above

CC=C(C)C=CC=C(C)C
active: [19] 3.97 µM | [5] 6.06 µM | [6] 0.016 µM | [10] 0.016 µM | [14] 20 µM | [15] 3.13 µM | CD40, CD40 (gene 958) 7.42 µM
not listed: [3]
inactive: all other assays above
